# Out of some 390,000 compounds screened, about 760 (0.19%) were called active. A call without a number means that no potency is given here. About 3% were inconclusive and are not listed. Calls come from the whole dose curve; as a rule, active = well fitted inhibition curve with a large enough effect; inconclusive = small, poorly fitted or top-dose-only effect; inactive = flat fitted curve, though single readings scatter. Many of the other results were omitted from the sample, so actives are more common in it than they were.
# Test: qHTS for Inhibitors of Vif-A3F Interactions: qHTS; note: nearly all actives have a fitted effect of over 65% in size
# Conditions: HeLa A3F-eYFP + Vif (tagged APOBEC3F with the HIV-1 protein that degrades it), YFP fluorescence increase; series mostly up to 46.1 µM
# Procedure, shortened: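 HeLa cells stably expressing Vif plus C-terminally eYFP-tagged A3F were seeded, incubated overnight at 37 deg C, dosed with compound, incubated overnight again at 37 deg C. Yellow fluorescence (Ex 488/Em 500-530) reported blocked Vif-mediated A3F-eYFP degradation.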
# Potency is the fitted concentration of half-maximal effect.
row,SMILES,Potency
1,Cc1ncc(CO)c(/C=N/NC(=O)c2cccc(S(=O)(=O)N3CCCC3)c2)c1O,inactive
2,Cc1ccc(-c2cc(C(=O)Oc3ccccc3Cl)no2)cc1C,inactive
3,CCOC(=O)c1cc(-c2ccccc2)n(CCC(=O)Nc2ccccc2CC)c1C,inactive
4,CC(C)c1ccc(NC(=O)c2ccc(Cn3nc(N4CCN(c5ccccc5)CC4)ccc3=O)o2)cc1,inactive
5,S=c1[nH]c2ccccc2c2ccccc12,inactive
6,COc1ccc(-n2c(=O)c3sc4ccccc4c3n(CC(=O)Nc3cccc(C)c3)c2=O)cc1,inactive
7,O=c1cc(COc2cccc(C(F)(F)F)c2)nc2sc3c(n12)CCCC3,inactive
8,Cc1ccc(N=Cc2c(O)n(-c3nccs3)c(=O)c3ccccc23)c(C)c1,25.1 µM (active)
9,O=C(CCS(=O)(=O)c1ccccc1)N(Cc1cccnc1)c1nc2c(F)cccc2s1,inactive
10,CCOC(=O)c1cccc(NC(=O)c2cc(CN3CCCC3)on2)c1,inactive
11,O=C(Nc1ccc(S(=O)(=O)N2CCC(c3nc4ccccc4s3)CC2)cc1)c1ccccc1F,inactive
12,O=[N+]([O-])c1cc(S(=O)(=O)Nc2cccc(Cl)c2)ccc1N=Nc1c(O)[nH]c2ccccc12,inactive
13,CCN(CCCNC(=O)CSc1cc(=O)n(C)c2cc(Cl)ccc12)c1cccc(C)c1,inactive
14,COc1ccc2c(c1)c(=O)c(S(=O)(=O)c1ccc(F)cc1)cn2CC(=O)Nc1ccc(C)cc1C,inactive
15,CCCn1c(=N)c(C(=O)NCc2ccccc2)cc2c(=O)n3cccc(C)c3nc21,inactive
16,Cc1ccc(CNC(=O)c2cccc3c2C(=O)c2ccc(N4CCC(C)CC4)cc2S3(=O)=O)cc1,12.6 µM (active)
17,CCc1ccc(N2C(=O)CN(S(=O)(=O)CC)CC2(C)C(=O)NC2CCCCC2)cc1 (stereo unspecified),inactive
18,Cn1c(C(=O)Nc2cccc(C(F)(F)F)c2)cc2c(=O)n3ccccc3nc21,inactive
19,COc1cc(NS(=O)(=O)c2cccs2)cc(OC)c1,inactive
20,O=C1c2ccccc2S(=O)(=O)c2cc(N3CCN(c4ccccn4)CC3)ccc21,inactive
21,NS(=O)(=O)c1ccc(NC(=O)COc2ccc(S(=O)(=O)NC3CCCCC3)cc2)cc1,inactive

row,SMILES,Potency
1,O=C(CC1Nc2ccccc2NC1=O)Nc1ccccc1 (stereo unspecified),12.6 µM (active)
2,CC1=C(c2ccc(Cl)cc2)S(=O)(=O)N=C1N1CCN(c2cc(C)ccc2C)CC1,inactive
3,CCCCn1c(=O)c2oc3ccccc3c2n(CC(=O)Nc2ccccc2OC)c1=O,inactive
4,CC1=CC(C)(C)Nc2ccc(OC(=O)CN3C(=O)C4CCCCC4C3=O)cc21 (stereo unspecified),31.6 µM (active)
5,CCN(CCCNC(=O)c1cc2cc3cc(OC)ccc3nc2s1)c1ccccc1,inactive
6,CCOc1ccc(/C=C(\C#N)c2nc3ccccc3c(=O)[nH]2)cc1OC,inactive
7,O=C(CSc1oc(-c2ccco2)nc1S(=O)(=O)c1ccccc1)c1ccc(Cl)cc1,inactive
8,CCOc1ccc(CNC(=O)C2CCCN(S(=O)(=O)N(CC)c3ccc(OCC)cc3)C2)cc1 (stereo unspecified),inactive
9,C[C@@H](Nc1nc(-c2ccccc2)nc2c1oc1ccccc12)C(=O)O,inactive
10,COc1ccc(-c2nc3sc(CCNC(=O)C(C)(C)C)c(C)n3n2)cc1,inactive
11,O=C(Cc1nc2ccccc2[nH]c1=O)c1ccc(Cl)cc1,12.6 µM (active)
12,O=C(NC1CC(=O)N(c2ccccc2)C1)c1ccco1 (stereo unspecified),inactive
13,CCC1CN(S(=O)(=O)c2cc(-c3cc(C)no3)ccc2C)c2cc(C)ccc2O1 (stereo unspecified),inactive
14,CC1Cn2c(nnc2-c2cccs2)S1 (stereo unspecified),inactive
15,Cc1ccc(CNC(=O)c2ccccc2CCc2ccccc2)cc1,inactive
16,COC(=O)c1c(NC(=O)c2cc(=O)c3c(C)cc(C)cc3o2)sc2c1CCCC2,inactive
17,Cc1ccc2nc(/C(C#N)=C/c3ccccc3F)[nH]c2c1,inactive
18,O=C(NCCc1csc(-c2ccc(C(F)(F)F)cc2)n1)C(=O)Nc1ccc(F)c(Cl)c1,inactive
19,COc1ccc(NC(=O)CSc2nccn2Cc2ccc3c(c2)OCO3)cc1,inactive
20,Cc1cc(C)c2oc(-c3cccc(NC(=O)c4cccc(F)c4)c3C)nc2c1,inactive

# From PubChem BioAssay AID602313 (National Center for Advancing Translational Sciences (NCATS), 2012)
